In PubChem BioAssay (NCATS):
Inconclusive results are not listed. Activity calls are given as the source filed them. Calls follow the shape of the dose curve; as a rule, active = well fitted inhibition curve with a large enough effect; inconclusive = small, poorly fitted or top-dose-only effect; inactive = flat fitted curve, though single readings scatter.

Tests used:
Assay in all cases: qHTS profiling for inhibitors of Plasmodium falciparum proliferation (AID 504749); also: nearly all actives have a fitted effect of over 60% in size
Settings in all cases: P. falciparum in erythrocytes, SYBR Green DNA, 72 h; series mostly up to 28.7 µM
CP286 = tested on: CP286
How it was run: (§1)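 Each compound contacts P. falciparum-infected red blood cells for 72 h at 37 C; lysis buffer (Tris, EDTA, saponin, Triton X, SYBR Green I) is added and fluorescence measured next morning; values normalized to controls.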

CP291 = tested on: CP291
How it was run: as §1

CP297 = tested on: CP297
How it was run: as §1

CP305 = tested on: CP305
How it was run: as §1

CP315 = tested on: CP315
How it was run: as §1

CP325 = tested on: CP325
How it was run: as §1

CP329 = tested on: CP329
How it was run: as §1

CP335 = tested on: CP335
How it was run: as §1

DFO2036 = tested on: DFO2036
How it was run: as §1

DIV14 = tested on: DIV14
How it was run: as §1

DIV17 = tested on: DIV17
How it was run: as §1

DIV30 = tested on: DIV30
How it was run: as §1

Dd2 = tested on: Dd2
How it was run: as §1

ECU = tested on: ECU
How it was run: as §1

FAB9 = tested on: FAB9
How it was run: as §1

GB4 = tested on: GB4
How it was run: as §1

HB3 = tested on: HB3
How it was run: as §1

ICS = tested on: ICS
How it was run: as §1

JCK = tested on: JCK
How it was run: as §1

N140 = tested on: N140
How it was run: as §1

Measured: Potency

Cc1ncc([N+](=O)[O-])n1CCO
inactive: all assays above

Nc1nc(N)c2nc(CNc3ccc(C(=O)NC(CCC(=O)O)C(=O)O)cc3)cnc2n1 (stereo not given)
inactive: all assays above

CN1CCN(c2c(F)cc3c(=O)c(C(=O)O)cn4c3c2OCN4C)CC1
inactive: all assays above

CCc1cc(C(N)=S)ccn1
inactive: all assays above

O=c1cc(O)c(Cl)c[nH]1
inactive: all assays above

COc1cnc(NS(=O)(=O)c2ccc(N)cc2)nc1
inactive: all assays above

C#CCN[C@@H]1CCc2ccccc21
inactive: all assays above

NC(N)=NC(N)=NCCc1ccccc1
inactive: all assays above

Nc1ccc(S(=O)(=O)Nc2ccccn2)cc1
inactive: all assays above

CCCN[C@H]1CCc2nc(N)sc2C1
inactive: all assays above

CNC1CCCN(c2c(F)cc3c(=O)c(C(=O)O)cn(C4CC4)c3c2OC)C1 (stereo not given)
inactive: all assays above
